Source: PubChem BioAssay AID588453 (National Center for Advancing Translational Sciences (NCATS), 2011)
Out of some 390,000 compounds screened, about 4,000 (1%) were called active. Another 4% or so got no clear call; they are omitted. The call rests on the fitted dose curve; in most records, active means well fitted inhibition curve with a large enough effect; inconclusive means small, poorly fitted or top-dose-only effect; inactive means no such curve, though single readings can be large or run the other way. What follows is part of a selection rich in actives, with near analogues and random picks from the rest. Where a call stands in place of a potency, no number is given.

Target: Thioredoxin reductase 1, cytoplasmic (Rattus norvegicus) (UniProt O89049)
Assay: qHTS Assay for Inhibitors of Mammalian Selenoprotein Thioredoxin Reductase 1 (TrxR1): qHTS; further: nearly all actives have a fitted effect of over 65% in size
Conditions: recombinant rTrxR1, NADPH fluorescence consumption, selenite substrate; series mostly up to 114 µM
Excerpt: The selenoprotein thioredoxin reductase (TrxR; EC 1.8.1.9) is a FAD containing homodimeric pyridine nucleotide-disulfide oxidoreductase with many cellular roles. Together with NADPH and its prime substrate thioredoxin (Trx), the enzyme forms the core of the Trx system. The mammalian Trx system exerts a wide spectrum of functions including redox regulation, antioxidant defense, regulation of transcription factors as well as support of cell growth and replication. Many of these functions involve the reduction of Trx, which may subsequently reduce a number of different substrates including ribonucleotide reductase, peroxiredoxins or NFkB. Mammalian TrxR itself also has a broad substrate specificity, reducing both protein and non-protein substrates, including low molecular weight compounds such as dehydroascorbate, lipoic acid, ubiquinone, and juglone. In addition, several drugs in clinical use for anticancer treatment are indeed known to target TrxR1.
This BioAssay is a validation of an NADPH fluorescence-based, dual-purpose qHTS rTrxR1 assay designed to find potential inhibitors and substrates of rTrxR1. For this particular BioAssay, actives are potential inhibitors. See related BioAssay for substrate data deposition.
NIH Molecular Libraries Probe Production Network [MLPCN]
NIH Chemical Genomics Center [NCGC]
Assay Provider: Elias Arner, Karolinska Institute
Assay protocol: 2 uL of reagents (buffer in column 4 as negative control and 90 nM rTrxR1 in columns 1-3 and 5-48) were dispensed into Greiner black solid-bottom 1,536-well assay plates, followed by 1 uL of NADPH (400 uM final concentration) to each well. The plates were centrifuged at 1000 rpm for 15 seconds and subsequently incubated for 5 min at room temperature (~22 deg C) to allow for rTrxR1 reduction. Compounds (23 nL) were then transferred via Kalypsys pin tool equipped with 1536-pin array (10 nL slotted pins, V&P Scientific, San Diego, CA). In addition, a duplicate 2-fold serial dilution of the control compounds auranofin, a known gold-based TrxR1 inhibitor, and juglone (5-hydroxy-1,4-naphthoquinone), a natural TrxR1 substrate, were pin-transferred to columns 2 and 3, respectively. After incubation for 15 min at room temperature (~22 deg C), 1 uL of selenite (400 uM final concentration) were dispensed to each well. The plate was immediately transferred to a ViewLux high-throughput CCD imager (PerkinElmer), wherein kinetic measurements of NADPH fluorescence (Ex 340 nm, Em 450 nm) were acquired (8 minute kinetic read, see Table 1). Read 1 was utilized to assess the capacity of a compound to serve as an rTrxR1 substrate, i.e. a decrease in NADPH fluorescence compared to the no-compound background is an indication of a substrate behavior for that particular compound. For inhibitory activity of a compound, delta values, computed as the difference in fluorescence intensity between the first and last reads of an 8-minute time kinetic window, were used. All reagents were diluted in an assay buffer consisting of 50 mM Tris-HCl, pH 7.5, 2 mM EDTA, and 0.01% Tween-20.
Throughout the screen, reagent bottle and all liquid lines were made light-tight to minimize reagent degradation. All screening operations were performed on a fully integrated robotic system (Kalypsys, San Diego, CA) containing one RX-130 and two RX-90 anthropomorphic robotic arms (Staubli, Duncan, SC). Library plates were screened starting from the lowest and proceeding to the highest concentration, and a 'double-pinning' step of the highest concentration was required to access higher concentrations of compounds. Vehicle-only plates, with DMSO being pin-transferred to the columns 5-48, were inserted uniformly at the beginning and the end of each library in order to monitor and record any shifts in the background, which can be affected by reagent dispensers or loss in enzyme activity over time. […]
Potency means the concentration at half of the fitted maximal effect.

Sequence of Thioredoxin reductase 1, cytoplasmic (Rattus norvegicus) (O89049 whole entry, looked up): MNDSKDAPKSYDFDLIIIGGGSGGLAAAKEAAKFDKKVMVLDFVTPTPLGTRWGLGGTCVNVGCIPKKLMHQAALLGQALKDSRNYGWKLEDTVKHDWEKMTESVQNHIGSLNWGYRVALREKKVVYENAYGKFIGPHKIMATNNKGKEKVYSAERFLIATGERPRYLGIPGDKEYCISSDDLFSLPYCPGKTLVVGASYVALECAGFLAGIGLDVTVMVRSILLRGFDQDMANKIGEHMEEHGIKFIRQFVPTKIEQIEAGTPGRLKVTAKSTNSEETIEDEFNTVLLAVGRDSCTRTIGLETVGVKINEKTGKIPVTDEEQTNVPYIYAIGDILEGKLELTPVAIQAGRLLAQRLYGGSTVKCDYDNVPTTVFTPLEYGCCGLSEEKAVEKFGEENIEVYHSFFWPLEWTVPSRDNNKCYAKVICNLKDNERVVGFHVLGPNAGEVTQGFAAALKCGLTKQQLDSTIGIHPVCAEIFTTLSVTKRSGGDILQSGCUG

SMILES	Potency
O=C(/C=C/c1ccc(Cl)cc1Cl)c1cccnc1	4.47 µM (active)
CCCCNC(=O)Cn1c(SCc2cccc(Cl)c2)nc2ccncc21	inactive
COc1cc(OC)c(OC)cc1/C=C/c1nc2ccccc2c(=O)n1-c1ccc(Br)c(C)c1	inactive
O=c1[nH]c2ccccc2n2c(-c3ccccc3)nnc12	0.708 µM (active)
COc1ccc(OCCn2cc(C(=O)C3CCCCC3)c3ccccc32)cc1	inactive
Cc1ccc(OCC(=O)c2cc(C)n(Cc3ccco3)c2C)c([N+](=O)[O-])n1	inactive
COc1ccc(-c2cc(C(F)(F)F)nc(S(C)(=O)=O)n2)cc1OC	17.8 µM (active)
Cc1ccc(C)c(N2CCN(C(=O)Cc3c(C(=O)O)c(C)cn3C)CC2)c1	inactive
O=S(=O)(c1cc(Cl)ccc1Cl)N1CCN(Cc2ccco2)CC1	inactive
S=c1[nH]c(=S)c2n[nH]nc2[nH]1	15.8 µM (active)
C=CCSc1nnc(N2C(=O)C(O)=C(C(=O)c3ccco3)C2c2ccc(F)cc2)s1 (stereo not given)	28.2 µM (active)
CCc1ccccc1NC(=O)c1ccc2nc(CCc3ccccc3)oc2c1	inactive
Cc1ccc(NC(=O)CSc2nc3ccccc3c3nc(CCn4cncc4C)nn23)cc1F	inactive
Cn1c(=O)cc(OCC(=O)N2CCN(c3ccccc3)CC2)c2ccccc21	inactive
CCCCCCCC(=O)NC(Nc1ccccc1OC)C(Cl)(Cl)Cl (stereo not given)	inactive
Cn1c(SCC(=O)Nc2cccc(NC(=O)c3cccs3)c2)nnc1-c1ccncc1	inactive
O=C(O)c1ccccc1NC(=S)NC(NC(=O)c1ccccc1[N+](=O)[O-])C(Cl)(Cl)Cl (stereo not given)	inactive
Clc1cccc(-c2nc3nc4ccccc4nc3n2Cc2ccco2)c1	7.94 µM (active)
Cc1ccc(-c2nc(S(=O)(=O)c3ccc(C)cc3)c(N3CCCCCC3)o2)cc1	inactive
Cc1ccc(C2C=C(c3ccc(Cl)cc3)Nc3nc(NC(=O)CCC(=O)O)nn32)cc1 (stereo not given)	inactive
CSc1ncc(Cl)c(C(=O)Nc2ccc(S(=O)(=O)N3CCCC(C)C3)cc2)n1 (stereo not given)	inactive
O=C(O)/C(=C/c1cccnc1)NC(=O)c1ccccc1	inactive
C[C@H](CO)N1C[C@H](C)[C@H](CN(C)C(=O)Nc2ccc(C(F)(F)F)cc2)Oc2c(NC(=O)c3ccncc3)cccc2C1=O	56.2 µM (active)
CC1CCCN(c2cc3c(cc2F)c(=O)c(S(=O)(=O)c2cccc(Cl)c2)cn3Cc2ccccc2)C1 (stereo not given)	inactive
COc1ccc(CCN2C(=O)C3CC=C(C)CC3C2=O)cc1OC (stereo not given)	inactive

SMILES	Potency
COc1ccccc1N1CCN(C(CNC(=O)C(=O)NCc2ccc(C)cc2)c2cccnc2)CC1 (stereo not given)	inactive
O=C(CC1N=C2c3ccccc3N=C(SCc3ccc(F)cc3)N2C1=O)NCc1cccs1 (stereo not given)	inactive
CCc1ccc(NC(=O)C2CCCN2S(=O)(=O)c2ccc3nc(-c4ccccc4)[nH]c3c2)cc1 (stereo not given)	inactive
CCOC(=O)c1ccc(NC(=O)c2nc(SCc3ccc(F)cc3)ncc2Cl)cc1	inactive
Cc1ccccc1OCC(=O)Nc1c(C(=O)Nc2ccccc2F)oc2ccccc12	inactive
CC1CN(c2cc(=O)n(Cc3ccc(F)cc3)c(=O)[nH]2)CC(C)O1 (stereo not given)	10 µM (active)
Oc1c(C=Nc2cccc3nsnc23)ccc2ccccc12	39.8 µM (active)
Cc1ccc(CN(C(=O)COc2ccc(Cl)cc2C)C2CCS(=O)(=O)C2)o1 (stereo not given)	inactive
O=C1C2C(c3ccccc3)CC=CC2C(c2ccoc2)N1Cc1ccccc1 (stereo not given)	inactive
CN(CC(=O)Nc1ccccc1C(F)(F)F)C(=O)Cc1ccccc1F	inactive
Cc1cc(-c2n[nH]c(=S)n2-c2ccc(C)c(C)c2)no1	inactive
CCn1c(CNC(=O)c2ccco2)nnc1SCC(=O)Nc1cccc(F)c1	inactive
CN(C)c1ccc(C=Nc2ccc(/C=C/c3ccnc4ccccc34)cc2)cc1	inactive
C(=Nc1ccc(/C=C/c2ccnc3ccccc23)cc1)c1cc2c3c(c1)CCCN3CCC2	inactive
CCCN1CCC(=O)N(C(CSc2ccc(C)cc2)Cc2ccccc2)CC1 (stereo not given)	inactive
COC(=O)C1=C(C)N(c2ccc(C)cc2)/C(=C/c2ccc(O)cc2)C1=O	inactive
Cc1ccc(C2c3[nH]c4ccccc4c3CCN2C(=O)c2cccc(C)c2)cc1 (stereo not given)	inactive
CN(C)c1cccc(C(=O)Nc2nc3ccc(S(=O)(=O)NC(C)(C)C)cc3s2)c1	inactive
CCOc1cc(CNC(=O)c2sc3ncnc(N(C)C4CCCCC4)c3c2C)ccc1OC	inactive
CCN(CC)/[N+]([O-])=N/Oc1cc(O/[N+]([O-])=N/N2CCCC2CO)c([N+](=O)[O-])cc1[N+](=O)[O-] (stereo not given)	inactive
O=C(CCSCc1ccccc1F)N1CCN(c2ccc(Cl)cc2)CC1	inactive
COc1ccccc1-n1c(=S)[nH]c2c(sc(=S)n2-c2ccc(C)cc2C)c1=O	inactive
CN(C)/C=C1\C=C(c2ccccc2)OC1=O	28.2 µM (active)
COc1ccc(Cl)cc1NC(=O)CCn1c(=O)c2cccn2c2ccccc21	inactive
COc1ccccc1NC(=O)c1oc2ccccc2c1NC(=O)COc1ccccc1OC	inactive

SMILES	Potency
Cn1c(=O)c(C(=O)O)nn(-c2ccccc2)c1=O	inactive
O=C1[C@@H]2C(c3cccnc3)=NO[C@@H]2C(=O)N1c1ccc(Cl)cc1Cl	70.8 µM (active)
CN(C)/C=C1/Nc2ccccc2C1=O	35.5 µM (active)
O=C(Nc1ccccc1)/C(=C\c1ccco1)NC(=O)c1ccco1	50.1 µM (active)
Nc1ccccc1N	inactive
Cc1cccc(-c2nc(CS(=O)CC(=O)NC(C)CCc3ccccc3)c(C)o2)c1 (stereo not given)	17.8 µM (active)
N#Cc1ccc[n+](CC(=O)c2ccc(F)cc2)c1	inactive
CC1=C(C(=O)OCC2CCCCC2)C(c2c(F)cccc2Cl)CC(=O)N1 (stereo not given)	inactive
COc1cc(OC)c(OC)cc1/C=C1\C=Cc2ccccc21	inactive
CCCCNc1ccc(-c2nc(-c3ccncc3)no2)cc1[N+](=O)[O-]	inactive
CCC1(C)CC(=O)c2c(ccc3oc(C(=O)Nc4ccc(C(C)=O)cc4)c(C)c23)O1 (stereo not given)	inactive
COc1cc2[nH]c(=S)n(CCN3CCCCC3C)c(=O)c2cc1OC (stereo not given)	inactive
Cc1ccc(-c2nc(Cn3c(=O)cc(-c4ccccc4)c4c(C)nn(C)c43)c(C)o2)cc1	inactive
CC(CCc1ccccc1)NC(=O)c1cnc(Cl)c(Cl)c1 (stereo not given)	inactive
CN(C(=O)CC1C(=O)NCCN1Cc1ccc2ccccc2c1)C1CCOCC1 (stereo not given)	39.8 µM (active)
CCN1CCN(C(=O)C2CCN(S(=O)(=O)c3cc(Cl)ccc3Cl)CC2)CC1	inactive
COc1cc(C2c3cc4c(cc3C(O)C3COC(=O)C23)OCO4)cc(OC)c1OC (stereo not given)	inactive
O=C(COC(=O)c1ccccc1OCCOc1ccccc1)Nc1cccc(Br)c1	inactive
O=C1O/C(=C\c2ccc(O)cc2)C(O)=C1c1ccc(O)cc1	inactive
COc1ccc2c(c1)CCc1c(C(=O)Nc3cc(C)ccc3O)noc1-2	inactive
O=C(COC(=O)[C@H](Cc1ccccc1)NC(=O)c1cccs1)Nc1cc(F)ccc1F	inactive
CCOCCCNC(=O)c1c(NC(=O)c2nc(SC)ncc2Cl)sc2c1CCCC2	inactive
O=C(Cn1c[n+](CC(=O)c2ccc([N+](=O)[O-])cc2)cn1)c1ccc([N+](=O)[O-])cc1	inactive
COc1ccc(CCNC(=O)Cn2c(=O)n(-c3ccccc3)c(=O)c3c(C)c(C)sc32)cc1OC	inactive
Cn1c(SCC(=O)N2CCCC2)nnc1-c1cccs1	inactive

SMILES	Potency
Brc1ccc(C2=CC(c3ccco3)n3ncnc3N2)cc1 (stereo not given)	39.8 µM (active)
COc1cccc(-c2n[nH]c3c2C(c2cccc(O)c2)N(C)C3=O)c1 (stereo not given)	inactive
CC(C)[C@@H](NC(=O)OC(C)(C)C)C(=O)NCC1CCC(C(=O)N[C@@H](Cc2ccccc2)C(=O)O)CC1 (stereo not given in full)	inactive
CCOC(=O)c1scc(-c2ccccc2)c1S(=O)(=O)Nc1ccccc1F	inactive
CC1CCN(C(=O)Cn2c(=O)n(-c3ccc(Cl)cc3)c(=O)c3c4c(sc32)CCC4)CC1	inactive
O=C(c1cnn2c1NC(=C1CC1)C=C2C(F)F)N1CCc2ccccc2C1	inactive
O=C(/C=C/c1ccco1)Nc1cccc(-c2nc3ccccc3[nH]2)c1	79.4 µM (active)
CCCCOC(=O)CNc1nnc(SCC(=O)OCC)[nH]c1=O	11.2 µM (active)
CC(C)(C)n1ncc2c(=O)n(Cc3ccc(C(=O)c4ccccc4)cc3)cnc21	inactive
COC(=O)c1ccc(NC(=O)CCc2c(C)nn(-c3ccc(N4CCCC4)nn3)c2C)cc1	inactive
COc1ccccc1/C=C/C(=O)NC(=S)N1CCOCC1	inactive
COC(=O)C1=C(C)N(C)C(C)=C(C(=O)OC)C1c1cccc(Br)c1	inactive
COc1ccc(N2CCN(C(=O)C3CCCN(C(=O)c4cc5sccc5n4C)C3)CC2)cc1 (stereo not given)	inactive
CCOc1ccc(C(=O)CCC(=O)NC2=NCCS2)cc1	inactive
COc1ccc(-n2c(SCC(=O)Nc3ccc(Cl)c(C)c3)nc3n[nH]c(C)c3c2=N)cc1	inactive
O=C(c1noc2c1CCCC2)N1CCc2ccccc2C1	inactive
O=C(CNS(=O)(=O)c1cccs1)N1CCN(c2ccccc2Cl)CC1	inactive
Cc1ccc(Cn2cnc3c(cnn3C(C)(C)C)c2=O)c(F)c1	inactive
CCn1c(SCC(=O)NCc2ccco2)nnc1-c1ccc(N)cc1	inactive
Cc1ccc2nc(NC(=O)c3nc(SCc4ccccc4F)ncc3Cl)sc2c1	inactive
CCCCOc1ccc(C(=O)NO)cc1	inactive
Cc1cc(Nc2cc(N3CCN(C)CC3)nc(Sc3ccc(NC(=O)C4CC4)cc3)n2)n[nH]1	inactive
Cc1ccc(-n2c(=O)cc(N3CCN(Cc4ccccc4)CC3)[nH]c2=O)cc1	inactive
Cc1ccc(C)c(S(=O)(=O)c2nnn3c2nc(N2CCOCC2)c2sccc23)c1	inactive
NC(=O)CC[C@@H]1NC(=O)[C@H](CO)NC(=O)c2cc([N+](=O)[O-])cc(I)c2NCC[C@@H](C(N)=O)NC1=O	70.8 µM (active)
